GRK2 inh: compounds blocking aptamer binding on GRK2 – biochemical, human GRK2, bead flow cytometry, HTS, primary screen. FAM-aptamer displacement from GRK2. 330,000 compounds, 0.59% hits. Beta-adrenergic receptor kinase 1 (Homo sapiens), P25098. inhibition of aptamer binding, % at 10 µM;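 active means inhibition of aptamer binding above 40%, roughly 3 SD of noise, on plates passing a quality check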;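 further: median bead fluorescence of bound FAM aptamer so fluorescent compounds give negative values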
Rtt109 Vps75: inhibitors of C. albicans Rtt109/Vps75 HAT, primary screen, biochemical, ThioGlo CoA-SH fluorescence, plate reader | Histone acetyltransferase RTT109 (Candida albicans (strain SC5314 / ATCC MYA-2876)), … | purified Rtt109/Vps75, 4 h | inhibition, % at 34.9 µM | 330,000 compounds, 0.16% hits | AID 540336, 2011;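 active means inhibition of at least 50% in every replicate; inconclusive means best replicate reaches 50% inhibition but some replicates fall short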
Target sequence (Q5AAJ8 whole entry, looked up): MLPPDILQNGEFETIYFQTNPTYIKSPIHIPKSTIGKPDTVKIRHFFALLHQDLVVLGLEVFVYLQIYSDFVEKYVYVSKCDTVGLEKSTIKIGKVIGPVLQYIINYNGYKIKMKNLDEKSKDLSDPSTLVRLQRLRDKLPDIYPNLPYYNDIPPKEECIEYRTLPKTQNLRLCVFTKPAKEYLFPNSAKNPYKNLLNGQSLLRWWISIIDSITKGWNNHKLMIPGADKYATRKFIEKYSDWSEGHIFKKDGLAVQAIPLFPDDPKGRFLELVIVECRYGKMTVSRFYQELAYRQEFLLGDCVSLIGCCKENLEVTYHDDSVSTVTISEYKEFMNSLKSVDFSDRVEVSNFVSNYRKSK
Efflux pump mplx: inhibitors of Candida efflux pumps in yeast, primary screen, S. cerevisiae, Nile Red, multiplex. S. cerevisiae Candida pump triplex. inhibition, % at 10 µM. 330,000 compounds, 0.44% hits;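 active means plate passing quality check with inhibition over a set limit, or well fluorescence over plate mean plus 4 SD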;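 further: Nile Red retained in pooled yeast measured as flow cytometry median fluorescence; 0% = buffer negative control and 100% = Enniatin B positive control; higher means more Nile Red kept so more efflux inhibition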
Rce1 inh: yeast Rce1p protease inhibitors, primary screen, biochemical, fluorescence, cell-free homogeneous; AID 2563, 2010; yeast membranes, quenched prenylated peptide cleavage fluorescence; CAAX prenyl protease 2 (Saccharomyces cerevisiae (strain ATCC 204508 / S288c)), Q03530; 290,000 compounds, 0.27% hits; calls only;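 active means fall in fluorescence gain of 50% or more versus controls, with final raw signal at or below 3038400; inconclusive means same 50% fall but final raw signal above 3038400; inactive means fall in fluorescence gain under 50%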;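 further: plate controls were neutral control wells for no effect and wells lacking membranes for full effect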
Target sequence (Q03530 whole entry, looked up): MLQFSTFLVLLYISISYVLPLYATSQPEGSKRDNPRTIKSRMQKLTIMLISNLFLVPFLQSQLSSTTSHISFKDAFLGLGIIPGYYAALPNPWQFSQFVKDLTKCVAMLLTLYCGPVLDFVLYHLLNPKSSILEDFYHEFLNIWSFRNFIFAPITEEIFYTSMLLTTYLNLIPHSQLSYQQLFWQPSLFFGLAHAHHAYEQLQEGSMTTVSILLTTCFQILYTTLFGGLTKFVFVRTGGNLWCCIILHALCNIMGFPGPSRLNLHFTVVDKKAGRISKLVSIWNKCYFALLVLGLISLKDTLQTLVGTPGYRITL
HDAC3 inh: HDAC3 deacetylase inhibitors, primary screen, biochemical, fluorescence, cell-free homogeneous; inhibition, % at 8.3 µM; AID 2718, 2010; 320,000 compounds, 0.15% hits; Histone deacetylase 3 (Homo sapiens), O15379; recombinant HDAC3, fluorogenic peptide/trypsin coupled; in the data active means inhibition above about 26%, passing the limit was not always enough; inconclusive means no clear call, values can overlap the other calls
ALR H2O2 inh: inhibitors of human ALR sulfhydryl oxidase, primary screen, biochemical, H2O2 detection, HRP-luminol luminescence, single point; FAD-linked sulfhydryl oxidase ALR (Homo sapiens), P55789; purified ALR, DTT oxidation; inhibition, % (no concentration beside the values); 290,000 compounds, 3.8% hits; AID 485317, 2010;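 active means mean replicate inhibition above about 79%, with every replicate also reaching it, limit read from the data; inconclusive means only one of the two criteria met; inactive means mean below limit and not every replicate reaching it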
Yeast cmpd fluor: compound fluorescence in yeast efflux pump counter-screen. 1,700 compounds, 4% hits. shares compounds with Efflux pump mplx. S. cerevisiae AD/pABC3, flow cytometry. fluorescence ratio to DMSO, % at 10 µM. AID 588517;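 active means fluorescence ratio to DMSO above its plate's cutoff, the plate mean ratio plus 5 SD, cut at about 210% in these data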;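 further: unstained yeast with no Nile Red so the signal is compound autofluorescence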
Mdr1 pump inh: inhibitors of Candida albicans Mdr1 efflux, confirmation, flow cytometry, singleplex, Cherry Pick1 set; shares compounds with Efflux pump mplx; S. cerevisiae AD/CaMDR1, Nile Red efflux; inhibition, % at 10 µM; 1,700 compounds, 1% hits; AID 588518, 2011; in the data active means inhibition above about 26%;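 further: 0% = DMSO vehicle and 100% = reference inhibitor; higher means more Nile Red retained so more efflux inhibition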
CaCdr2 efflux inh: inhibitors of Candida albicans Cdr2 efflux pump, confirmation, S. cerevisiae AD/CaCDR2, flow cytometry, cherry pick 1, singleplex | AID 588520, 2011 | shares compounds with Efflux pump mplx | Nile Red retention | 1,700 compounds, 4% hits | Nile Red retention ratio vs DMSO, % at 10 µM; in the data active means Nile Red retention ratio vs DMSO above about 190%;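 further: higher ratio means more blocking of Cdr2 efflux of the dye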
CaCdr1 efflux inh: inhibitors of Candida albicans Cdr1 efflux pump, confirmation, S. cerevisiae AD/CaCDR1, flow cytometry, cherry pick 1, singleplex; AID 588522, 2011; inhibition, % at 10 µM; shares compounds with Efflux pump mplx; 1,700 compounds, 1% hits; Nile Red efflux;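 active means inhibition above the screen-wide mean plus twice its standard deviation, cut at about 32% in these data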
The depositor's hits bear a star; i = inactive; ? = inconclusive; . = no result shown; + = active, no number. Compounds with a hit are over-represented: about 4.5% of the library has one in this group of screens.

SMILES	GRK2 inh	Rtt109 Vps75	Efflux pump mplx	Rce1 inh	HDAC3 inh	ALR H2O2 inh	Yeast cmpd fluor	Mdr1 pump inh	CaCdr2 efflux inh	CaCdr1 efflux inh
CCOC(=O)/C(C#N)=C\c1ccc(CC)s1	2	-3	0	i	7	0	.	.	.	.
O=C(NCc1ccco1)c1ccccc1F	1	-4	0	i	6	58	.	.	.	.
Cc1ccc(-c2c3c([nH]c(=S)c2C#N)CCCC3)o1	11	-3	0.6*	i	-12	-5	108	0	137	0
COc1ccccc1NCCC(=O)OCC(=O)Nc1ccccc1Cl	0	-5	0	.	4	.	.	.	.	.
Cc1nc(CN(C)Cc2nc(Cc3ccccc3Cl)no2)cs1	1	19	0	i	-1	24	.	.	.	.
COc1ccc(-c2[nH]c(-c3ccc4c(c3)OCO4)nc2-c2ccccc2)cc1	20	2	0.3*	?	-19	.	105	0	114	0
Cc1cc2c(ncn2Cc2ccccc2)c(NS(C)(=O)=O)c1C	1	0	0	i	3	.	.	.	.	.
CCCCn1c(N)c(N(CC(C)C)C(=O)COC(=O)C2(c3ccccc3)CC2)c(=O)[nH]c1=O	4	2	0	i	-6	2	.	.	.	.
COc1ccccc1-c1sc2ccccc2c1-c1ccc(OCCN2CCOCC2)cc1	1	1	0	.	.	.	109	0	100	0
O=C(O)C1CC=CCC1C(=O)Nc1ccc(N2CCN(Cc3ccccc3)CC2)cc1 (centres undefined)	15	13	11*	i	0	-3	92	0	95	0
COc1cc(C(=O)Sc2ccc(C)cc2)cc(OC)c1OC	3	5	0	i	10	54	.	.	.	.
O=C(CSc1nc2cc(Cl)ccc2o1)N1CCOCC1	0	?	0	.	11	10	.	.	.	.
O=C1CC(Nc2ccc(N3CCOCC3)cc2)C(=O)N1c1cccc(C(F)(F)F)c1 (centres undefined)	0	27	0	i	1	.	.	.	.	.
CCCCCCCCCC[N+](C)(C)CC/C=C1/c2ccccc2Sc2ccc(Cl)cc21	0	4	1.8*	+	35*	-1	98	0	116	0
CCCCCCC(=O)N(O)C1CC(=O)N(c2ccc(C)cc2)C1=O (centres undefined)	2	11	0	i	?	-2	.	.	.	.
CCn1c(=N)n(CC(=O)c2ccc(Br)s2)c2ccccc21	5	15	0	i	.	5	.	.	.	.
CN(CC(=O)Nc1ccc(F)cc1)C(=O)COC(=O)c1cc(Br)c(Br)s1	.	0	.	.	.	.	.	.	.	.
Cn1c(=O)n(C)c2cc(N3CCOCC3)c(NC(=O)c3ccc(F)cc3)cc21	0	-9	0	i	-3	-6	.	.	.	.
CC(C)(C)S(=O)(=O)c1ccsc1C(=O)O	1	4	14*	i	1	-2	98	0	109	0
CCOC(=O)C(=O)Nc1nccs1	0	11	0	i	-1	.	.	.	.	.
N#Cc1ccc(C(=O)NNC(=O)c2cccc(S(=O)(=O)N3CCOCC3)c2)cc1	0	5	0	.	7	-2	.	.	.	.
CCN(CC)c1ccc(/C=N/NC(=O)c2cccc(S(=O)(=O)N3CCOCC3)c2)c(O)c1	0	-13	0	i	-1	.	.	.	.	.
CCn1c(CNC(=O)c2cccnc2)cc2ccccc21	0	-6	0	i	-6	-6	.	.	.	.
O=C(Nc1ccc(O)cc1C(=O)O)c1ccc(NC(=O)c2ccco2)cc1	0	7	0	.	11	54	107	0	95	0
Cc1cc(C)n(CC(=O)N/N=C/c2cc([N+](=O)[O-])ccc2O)n1	1	-17	19*	i	2	53	110	0	109	0
SMILES	GRK2 inh	Rtt109 Vps75	Efflux pump mplx	Rce1 inh	HDAC3 inh	ALR H2O2 inh	Yeast cmpd fluor	Mdr1 pump inh	CaCdr2 efflux inh	CaCdr1 efflux inh
CC(C)=C1C2CCC1C1C(=O)N(c3nc(-c4ccc(C(C)C)cc4)c(C)s3)C(=O)C21 (centres undefined)	7	-7	0.4*	i	-2	-2	105	0	99	0
COc1cccc(-c2c(C(=O)N/N=C(\C)c3ccc(Cl)s3)nnn2-c2nonc2N)c1	4	-1	4.6*	i	-1	-4	104	0	93	0
Cc1cccc(NC(=O)CSc2ncnc3sc(C)cc23)c1	0	2	0	i	-12	-3	.	.	.	.
COc1ccc(C(=O)CN2C(=O)NC3(CCCCCC3)C2=O)cc1	0	31	6.2*	i	-4	.	99	0	104	0
COc1ccc(Cn2c(=O)c3[nH]cnc3n(-c3ccccc3C)c2=O)cc1	1	-4	0.8*	i	.	.	100	0	116	0
O=C(Nc1ccon1)c1sc2cc(F)ccc2c1Cl	0	3	0	.	0	-7	.	.	.	.
CN(C)S(=O)(=O)c1ccc(Cl)c(C(=O)NC2CCCCCCC2)c1	1	0	0	i	5	0	.	.	.	.
CCCS(=O)(=O)Nc1c(C(=O)O)[nH]c2ccc(OC)cc12	0	-6	0	i	-47	?	.	.	.	.
